The list is not random: actives were taken first. Their share in the collection is about 3.4%.
SIRT5 inh – blocks human SIRT5 desuccinylation of peptide. Purified SirT5, succinyl-peptide AMC, trypsin-coupled fluorescence. inhibition, % at 15 µM. actives 1.1% (n = 330,000); in the data active means inhibition above about 15%
Target sequence (Q9NXA8 whole entry, looked up): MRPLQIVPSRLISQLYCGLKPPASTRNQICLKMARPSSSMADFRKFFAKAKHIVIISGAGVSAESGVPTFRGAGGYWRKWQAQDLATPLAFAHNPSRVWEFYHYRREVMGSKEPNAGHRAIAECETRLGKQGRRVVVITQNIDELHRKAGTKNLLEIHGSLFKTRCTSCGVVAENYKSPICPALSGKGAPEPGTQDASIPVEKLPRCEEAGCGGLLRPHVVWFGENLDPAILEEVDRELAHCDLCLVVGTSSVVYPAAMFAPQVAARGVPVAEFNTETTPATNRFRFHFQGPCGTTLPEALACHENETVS
PGC1a acetyl inh – PGC1a acetylation modulation, inhibitor mode | U2OS PGC1a acetylation, AlphaScreen anti-acetyl-lysine; with virally co-expressed GCN5 acetyltransferase | inhibition, % at 15.6 µM | actives 0.17% (n = 350,000) | AID 651687;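 active means every replicate shows inhibition of at least 40%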
Ecoli rRNA inh – selective bacterial rRNA inhibition in E. coli; E. coli WT GFP vs humanized-ribosome RFP mutants, fluorescence, 24 h; hits give low values; DMSO median 0, no signal -100; AID 720706; GFP signal change (wild-type ribosome), % (no concentration beside the values); actives 1.6% (n = 350,000);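 active means significant combined selectivity score with lowered wild-type GFP, culture density cut under 30%, mutant RFP and density less affected; inactive means any of these conditions unmet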
EWS-Fli inh – EWS/Fli transcriptional activity inhibition | A673 NR0B1-luciferase reporter, viability-normalised | AID 651661 | actives 0.67% (n = 350,000) | inhibition, % at 12.6 µM;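 active means mean inhibition of at least 50% after viability correction, with every replicate also passing that limit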;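 further: firefly luciferase signal divided by Alamar Blue viability fluorescence both relative to DMSO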
PAX8 inh HTS – PAX8 transcriptional activity inhibition; RMG-I TPO-luciferase reporter, SteadyGlo, 24 h; inhibition, % at 12.6 µM; actives 1.2% (n = 360,000); AID 652154;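 active means mean replicate inhibition at least 60% with every replicate also reaching 60%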;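 further: luciferase light reporting Pax8 driven TPO promoter activity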
LGR2 antag – blocks bursicon-induced cAMP signaling via Drosophila LGR2 | inhibition, % at 9.99 µM | HEK293 LGR2, CRE-luciferase, bursicon-stimulated, 4 h | actives 0.35% (n = 380,000);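 active means drop in luminescence signal, shown as inhibition above about 50% in the replicate tests, limit read from the data, passing the limit was not always enough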;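 further: agonist challenge used bursicon conditioned medium at about half maximal strength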
A number is an active result; i = inactive; ? = inconclusive; nt = no result shown.

SMILES	SIRT5 inh	PGC1a acetyl inh	Ecoli rRNA inh	EWS-Fli inh	PAX8 inh HTS	LGR2 antag
CC(C)CC(=O)Nc1ncc([N+](=O)[O-])s1	i	i	nt	i	i	nt
Nc1cc(-c2ccc(Br)cc2)[nH]n1	i	i	i	i	i	i
O=C(Nc1ccccc1)Nc1ncc([N+](=O)[O-])s1	i	i	i	i	85	65
COc1ccccc1C(=O)NC(=S)Nc1cccnc1Cl	i	i	i	57	i	84
CN(C)C(CNC(=O)c1cc(S(=O)(=O)N2CCOCC2)ccc1Cl)c1cccs1 (stereo not given)	i	nt	i	i	i	i
CO[C@@H]1CN(C)C(=O)c2cc(NS(=O)(=O)CC(F)(F)F)ccc2OC[C@H](C)N(C(=O)NC(C)C)C[C@@H]1C	i	i	i	i	i	i
COc1ccc(S(=O)(=O)N2CCC3(CC2)CN(Cc2ccccc2OC)[C@@H](CO)c2[nH]c4cc(OC)ccc4c23)cc1	i	nt	i	i	i	i
C[C@@H]1CN([C@H](C)CO)C(=O)CCCn2nncc2CO[C@@H]1CN(C)C(=O)c1ccc(N2CCN(C)CC2)cc1	i	i	i	i	i	i
Cc1nn2c(N3CCN(C)CC3)cc(C(C)(C)C)nc2c1-c1ccccc1	15	i	i	i	i	i
COc1cccc(Nc2nc(CN3CCOCC3)nc3sc4c(c23)CCCC4)c1	21.7	nt	i	i	i	i
Cc1cccc(-c2c3c(=O)n(C)c(=O)n(C)c3cn2-c2ccc(O)cc2)c1	nt	i	nt	nt	nt	i
CS(=O)(=O)c1ccc(C(=O)NCCN2C(=O)S/C(=C\c3cccnc3)C2=O)cc1[N+](=O)[O-]	i	nt	i	64	i	69
COC(=O)C[C@H]1CC[C@H]2[C@H](COc3ccc(NC(=O)c4ccc(F)cc4)cc3C(=O)N2C)O1	i	i	i	i	i	i
COc1ccc(Cn2nnnc2CN(Cc2cc3cccc(C)c3[nH]c2=O)C2CCCC2)cc1	i	i	i	i	nt	i
O=C(Nc1ccc(Br)cc1Br)C1CC(=O)N(Cc2ccccc2)C1 (stereo not given)	i	i	-34	i	i	i
C[C@@H]1CCCCO[C@@H](CN(C)Cc2ccccc2)[C@H](C)CN([C@@H](C)CO)C(=O)c2cc(NC(=O)Nc3ccc(C(F)(F)F)cc3)ccc2O1	i	i	i	i	106	i
CN(C)CCCN(C(=O)c1ccco1)c1nc2ccc(F)cc2s1	19	nt	i	i	i	i
Cc1ccccc1-n1c(-c2ccc3ccccc3n2)n[nH]c1=S	i	nt	-32.6	i	i	i
C[C@@H]1CN([C@@H](C)CO)C(=O)c2cc(NS(=O)(=O)c3cccs3)ccc2O[C@@H](C)CCCCO[C@@H]1CN(C)Cc1ccc(C(F)(F)F)cc1	19	i	i	i	?	i
CC1CCCN(C(=O)COC(=O)C2CCN(S(=O)(=O)c3c(Cl)cccc3Cl)CC2)C1 (stereo not given)	18	i	i	i	i	i
Cc1ccccc1Cn1ccc(NC(=O)c2nn(C)cc2[N+](=O)[O-])n1	nt	nt	i	nt	72.4	i
COc1ccc2c3c([nH]c2c1)[C@@H](CO)N(Cc1ccccc1)CC31CN(C)C1	i	i	i	i	nt	i
Nc1ccc(N=Nc2ccccc2O)c(N)c1	i	i	-40	i	i	i
CN(C)C(=O)c1cccc(-c2ccc([C@@H]3[C@H]4CN(C(=O)CC5CC5)CC(=O)N4[C@H]3CO)cc2)c1	i	i	i	nt	nt	i
COc1ccc2c3c([nH]c2c1)[C@@H](CO)N(Cc1ccccc1)CC31CCN(C(=O)c2cccnc2)CC1	i	nt	i	i	nt	i
SMILES	SIRT5 inh	PGC1a acetyl inh	Ecoli rRNA inh	EWS-Fli inh	PAX8 inh HTS	LGR2 antag
Cc1ccc(C(=O)OCC(=O)c2cc(C)n(CC3CCCO3)c2C)cc1 (stereo not given)	i	nt	i	i	i	i
C[C@@H]1CCCCO[C@H](CN(C)S(=O)(=O)c2ccc(Cl)cc2)[C@@H](C)CN([C@@H](C)CO)C(=O)c2cc(NS(=O)(=O)c3ccc(F)cc3)ccc2O1	i	i	i	i	75.1	i
O=C(NC[C@H]1CC[C@@H]2[C@@H](CN2S(=O)(=O)c2ccccc2[N+](=O)[O-])O1)c1cccnc1	i	i	nt	i	nt	nt
O=S(=O)(c1cnc(Cl)c(Cl)c1)N1CCc2ccccc21	i	i	-33	i	i	i
COc1cccc(S(=O)(=O)N[C@H]2C=C[C@@H](CC(=O)NC3Cc4ccccc4C3)O[C@H]2CO)c1	i	i	i	i	i	i
CC(C)NC(=O)N(C)C[C@H]1Oc2ccc(NS(=O)(=O)c3ccc(F)cc3)cc2CC(=O)N([C@@H](C)CO)C[C@@H]1C	i	i	i	i	i	i
O=C(NN1C(=O)/C(=C/c2cccs2)SC1=S)c1ccncc1	i	nt	-29	i	i	nt
CCN(C(=O)c1cnc(NC(C)C)cc1C(F)(F)F)c1ccc(Cl)cc1Cl	i	nt	-23	i	i	i
CCS(=O)(=O)Nc1ccc2c(c1)C(=O)N(C)[C@H]1CC[C@H](CC(=O)NC)O[C@@H]1CO2	i	i	i	nt	nt	i
C[C@H](CO)N1C[C@H](C)[C@@H](CN(C)C(=O)CCCN(C)C)OCCCC[C@H](C)Oc2ccc(NC(=O)Nc3ccc(C(F)(F)F)cc3)cc2C1=O	nt	i	i	i	i	i
CN(C)CCCNC(=O)[C@H]1[C@H](CO)[C@H]2Cn3c(cccc3=O)[C@@H]1N2CC1CC1	i	nt	i	i	nt	i
COc1cccc(/C=N/NC(=O)N/N=C/c2cccc(OC)c2O)c1O	i	nt	-30.6	i	i	i
Cc1ccc(S(=O)(=O)Nc2ccccc2C(=O)Nc2nc(-c3ccc(F)cc3)cs2)cc1	i	i	i	i	77	i
Cc1c(P(=S)(c2ccccc2)c2ccccc2)[n+]2ccccc2n1CCc1ccccc1	nt	nt	i	i	88.8	i
CN=CC1=C(O)CC(C)(C)CC1=O	nt	i	nt	nt	nt	nt
Cc1nnc(N2CCCC(C(=O)NCc3cccc(F)c3)C2)c2nn(-c3ccccc3)c(C)c12 (stereo not given)	i	i	i	nt	65.1	i
O=C(Nc1ccc2c(c1)OCCO2)c1ccc(S(=O)(=O)N2CCCCC2)cc1	i	i	-32	nt	i	i
O=C(Cc1cccnc1)N1CC(=O)N2[C@H](C1)[C@@H](c1ccc(-c3cccc(F)c3)cc1)[C@@H]2CO	nt	nt	i	nt	nt	nt
C[C@@H]1CN([C@@H](C)CO)C(=O)c2cc(NS(=O)(=O)c3ccc(Cl)cc3)ccc2O[C@@H](C)CCCCO[C@H]1CN(C)S(=O)(=O)c1cn(C)cn1	i	i	i	i	i	i

Compound activity (PubChem)
